The results in this text go back to PubChem BioAssay.

Active and inactive are the calls of the source.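 How the source made its calls: active means mean inhibition above 46.5%, the solvent-only control mean plus 3 SD; inactive means the rest.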

The target of this experiment is Nuclear receptor coactivator 2 (Homo sapiens) (UniProt Q15596). Briefly: inhibition of GAL4-SRC2 driven luciferase expression – cell-based, luminescence, HEK293, triplicate, confirmation (AID 652008).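 Further: 0% = DMSO-treated cells and 100% = Gossypol at 36 µM.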 To be noted: HEK293 GAL4-SRC2 luciferase reporter, at 8.9 µM, stronger effect = higher value.
Chain of Nuclear receptor coactivator 2 (Homo sapiens) (Q15596 whole entry, looked up, the tested form may be a part): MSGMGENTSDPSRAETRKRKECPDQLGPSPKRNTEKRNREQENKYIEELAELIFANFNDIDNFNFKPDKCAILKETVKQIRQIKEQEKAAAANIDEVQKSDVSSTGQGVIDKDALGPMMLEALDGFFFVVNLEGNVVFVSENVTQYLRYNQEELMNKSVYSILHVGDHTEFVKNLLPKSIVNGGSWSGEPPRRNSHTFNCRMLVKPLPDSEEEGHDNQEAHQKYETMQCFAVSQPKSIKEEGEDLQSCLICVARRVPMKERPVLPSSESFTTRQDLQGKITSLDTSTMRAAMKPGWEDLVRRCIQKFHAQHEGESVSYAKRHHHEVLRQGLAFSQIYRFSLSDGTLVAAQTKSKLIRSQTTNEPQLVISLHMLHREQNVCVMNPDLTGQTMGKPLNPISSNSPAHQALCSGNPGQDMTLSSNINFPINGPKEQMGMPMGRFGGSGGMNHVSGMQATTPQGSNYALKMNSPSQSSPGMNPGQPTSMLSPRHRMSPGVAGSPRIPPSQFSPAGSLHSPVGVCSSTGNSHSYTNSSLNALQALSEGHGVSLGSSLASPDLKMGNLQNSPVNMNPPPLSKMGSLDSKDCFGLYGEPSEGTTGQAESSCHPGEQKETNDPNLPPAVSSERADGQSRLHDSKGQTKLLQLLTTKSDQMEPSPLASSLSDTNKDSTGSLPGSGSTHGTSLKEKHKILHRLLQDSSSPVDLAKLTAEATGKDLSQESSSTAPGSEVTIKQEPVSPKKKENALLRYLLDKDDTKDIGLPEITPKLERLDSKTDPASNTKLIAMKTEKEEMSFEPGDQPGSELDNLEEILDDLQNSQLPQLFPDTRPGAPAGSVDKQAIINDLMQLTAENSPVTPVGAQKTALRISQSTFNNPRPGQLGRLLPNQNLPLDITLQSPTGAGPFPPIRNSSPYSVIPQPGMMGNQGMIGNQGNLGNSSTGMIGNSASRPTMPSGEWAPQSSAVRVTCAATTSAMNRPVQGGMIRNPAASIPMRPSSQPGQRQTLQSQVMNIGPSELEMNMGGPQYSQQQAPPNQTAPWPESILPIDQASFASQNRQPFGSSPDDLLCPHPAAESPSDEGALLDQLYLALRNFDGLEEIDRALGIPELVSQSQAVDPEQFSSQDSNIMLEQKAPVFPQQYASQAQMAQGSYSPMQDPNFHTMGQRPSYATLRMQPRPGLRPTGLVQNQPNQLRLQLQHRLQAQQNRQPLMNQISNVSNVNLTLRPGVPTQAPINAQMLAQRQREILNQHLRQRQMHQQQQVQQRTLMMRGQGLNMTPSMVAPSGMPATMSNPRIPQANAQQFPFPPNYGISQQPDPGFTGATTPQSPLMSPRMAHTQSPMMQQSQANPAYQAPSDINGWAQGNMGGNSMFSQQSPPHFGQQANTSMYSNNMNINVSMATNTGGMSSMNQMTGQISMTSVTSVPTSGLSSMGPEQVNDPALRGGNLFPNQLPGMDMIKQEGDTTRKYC
With `O=C(CCl)Nc1cc2[nH]c(=O)[nH]c2cc1Br`, the inhibition is 74.7% (active).
The result for `Cc1cccc(/C=C(\c2nc3ccccc3[nH]2)S(=O)(=O)c2ccccc2)c1` reads 50.5% (active).
The result for `CN(C)CCC(=O)N1C/C(=C/c2ccccc2)C(=O)/C(=C\c2ccccc2)C1` reads 55.3% (active); that for `C=CC(=O)N1C/C(=C/c2ccc(Cl)cc2)C(=O)/C(=C\c2ccc(Cl)cc2)C1`, 88.4% (active); that for `CCN(Cc1ccc(OC)c(F)c1)C(=O)CCl`, 49.5% (active).
With `CC(C)(C)c1ccc(Oc2ccc(NC(=O)C3CC=CCC3C(=O)O)cc2)cc1` (configuration not stated), the inhibition is 19.9% (inactive).
The value for `COc1ccc(CCNc2ncnc3sc(C)cc23)cc1OC` was 25.8% (inactive); that for `CCCCCc1c(CC)ncn1CCc1ccccc1OC` was 1.53% (inactive); that for `Cc1ccc(NC(=O)C2=C(c3ccccc3)S(=O)(=O)CCS2(=O)=O)cc1` was 96.9% (active).
The value for `O=C(CCl)N1CCN(S(=O)(=O)Cc2ccccc2)CC1` was 46.2% (inactive).
Consider `COc1ccc(OC)c(N(CCN2C(=O)c3ccccc3C2=O)C(=O)CCl)c1`, for which the inhibition is 57.6% (active).
The result for `CC(=O)c1c(C)[nH]c(C(=O)COc2cc(C)ccc2C(C)C)c1C` reads 43% (inactive).
The result for `COc1ccc(/C=C/c2nc3ccccc3c(=O)o2)cc1` reads 84.3% (active).
The value for `O=C(NCCOc1cccnc1)c1ccc(OC2CCN(Cc3ccccn3)CC2)cc1` was 56.5% (active).
Turning to `CC1C/C(=C/c2ccncc2)C(=O)/C(=C/c2ccncc2)C1` (configuration not stated), the inhibition is 90.8% (active).
The result for `Cc1ccc(C(=O)Sc2cccccc2=O)cc1` reads 99.2% (active); that for `Cc1ccc(-c2nc(NC(=O)c3nn(C)cc3[N+](=O)[O-])sc2C)cc1`, 50.5% (active).
